Results taken from the supplement of paper PMC10681739.

What was measured:
[1] = target: T1, ETS1 (UniProt P14921); assay: ETS1 binding intensity (PBM fluorescence), ETS1 alone (arbitrary fluorescence units); higher = stronger binding; settings: ETS1 concentration 1 nM; RUNX1 concentration 0 nM
T1 sequence: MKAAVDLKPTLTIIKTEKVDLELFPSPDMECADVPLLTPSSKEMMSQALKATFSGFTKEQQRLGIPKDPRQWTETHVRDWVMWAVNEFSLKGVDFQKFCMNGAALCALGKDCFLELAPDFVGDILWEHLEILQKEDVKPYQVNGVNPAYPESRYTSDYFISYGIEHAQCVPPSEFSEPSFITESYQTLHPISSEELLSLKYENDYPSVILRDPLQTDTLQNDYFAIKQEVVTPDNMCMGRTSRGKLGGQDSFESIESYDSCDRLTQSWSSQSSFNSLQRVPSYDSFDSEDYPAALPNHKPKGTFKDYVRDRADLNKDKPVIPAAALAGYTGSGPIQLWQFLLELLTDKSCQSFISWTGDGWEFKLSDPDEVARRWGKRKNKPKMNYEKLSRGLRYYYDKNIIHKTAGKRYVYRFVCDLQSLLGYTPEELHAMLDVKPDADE

[2] = target: RUNX1 (UniProt Q01196); assay: RUNX1 binding intensity (PBM fluorescence), RUNX1 alone (arbitrary fluorescence units); higher = stronger binding; settings: RUNX1 concentration 2 nM; ETS1 concentration 0 nM
Experimental: (§1)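 Cooperative gcPBM on 36-bp genomic probes with neighbouring ETS1 and RUNX1 sites. Recombinant human RUNX1 (2 nM) was incubated alone or with ETS1 (25 nM) and detected with anti-RUNX1 antibody plus Alexa488 secondary. Values are medians over 4 replicate spots; the RUNX1+ETS1 data were normalised to the RUNX1-only data. The probes sit in constant array flanks that are not printed.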

[3] = target: T1, ETS1; assay: ETS1 binding intensity (PBM fluorescence) in presence of RUNX1, normalised to ETS1-only experiment (arbitrary fluorescence units); higher = stronger binding; settings: ETS1 concentration 1 nM; RUNX1 concentration 25 nM
[4] = target: RUNX1 (UniProt Q01196); assay: RUNX1 binding intensity (PBM fluorescence) in presence of ETS1, normalised to RUNX1-only experiment (arbitrary fluorescence units); higher = stronger binding; settings: RUNX1 concentration 2 nM; ETS1 concentration 25 nM
Experimental: as §1
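Wherever RUNX1 binding intensity (PBM fluorescence) in presence of ETS1, normalised to RUNX1-only experiment is given: Full-length recombinant human ETS1 or RUNX1 bound to double-stranded 36-bp genomic probes on microarrays, detected by protein-specific primary antibody and Alexa488 secondary, spot fluorescence as median of four replicate spots.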
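Wherever RUNX1 binding intensity (PBM fluorescence), RUNX1 alone is given: Full-length recombinant human RUNX1 bound to double-stranded 36-bp genomic probes on a high-density microarray, scored as Alexa488 fluorescence per spot via anti-RUNX1 antibody, median of four replicate spots.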

Sequence of RUNX1 (Q01196 whole entry): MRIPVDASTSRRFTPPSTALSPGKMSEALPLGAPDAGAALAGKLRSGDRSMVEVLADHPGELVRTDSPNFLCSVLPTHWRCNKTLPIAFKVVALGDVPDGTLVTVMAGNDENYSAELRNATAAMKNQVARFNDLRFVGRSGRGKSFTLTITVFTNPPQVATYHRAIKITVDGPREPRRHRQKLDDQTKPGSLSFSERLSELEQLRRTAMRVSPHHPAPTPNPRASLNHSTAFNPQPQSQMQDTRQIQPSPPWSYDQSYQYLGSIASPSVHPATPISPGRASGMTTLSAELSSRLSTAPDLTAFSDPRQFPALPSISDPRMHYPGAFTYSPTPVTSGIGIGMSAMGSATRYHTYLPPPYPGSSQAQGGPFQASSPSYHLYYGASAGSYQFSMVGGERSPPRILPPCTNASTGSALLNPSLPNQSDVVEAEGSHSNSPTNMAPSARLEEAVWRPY

Sequence | ETS1 binding intensity [1] | RUNX1 binding intensity [2] | ETS1 binding intensity [3] | RUNX1 binding intensity [4]
CCTCACCCAGGAAGTGGCTGCGGCTGTCTCAGGGTT | 2450 | 770 | 3340 | 1440
ATGGCGAAGCAGGATGCCCTCAACCCACATACGGCA | 638 | 1010 | 927 | 1000
TACAGCTGGAACGTCCTGTGGTTAACATTCTGCTCT | 423 | 1130 | 568 | 1970
CTCTTTCACAAAGGAAATGGAAACCACAAAGAGGAC | 2140 | 1820 | 14700 | 3930
AGGCCCCGCCCCTTCCGCCCACAGAGCCCGCCACTT | 779 | 1100 | 1000 | 1730
TGGCTGCCACTGAGAGGATGTGGTGACAGAGGTGGG | 1700 | 693 | 4350 | 886
AGCGCGCCGCCGACCGGATGCGGGAACTGGGCTCGG | 11800 | 715 | 19400 | 1550
GGAGGGGAGCAGGAAGCTGAGGTTTTGTGAGTCAGA | 1090 | 753 | 2490 | 1070
AACAGTCACATCCGGGGCCGAGAGGAACCGCGAACG | 1100 | 894 | 2080 | 1740
CTCACTCATCTGACTTCCTGCGGTTTACGACAACAG | 1200 | 11100 | 1970 | 17400
CAGTTTGCCCCGGATGTTGACCGCCTTGAAGTCGTA | 4170 | 910 | 4900 | 1380
GTGAGAGGAAGTGGGCGCTGGTTTAATGTGGTCAGC | 1010 | 834 | 5410 | 2360
GTCCCACGCGACTTCCTGCGGGAAACATGGCGGCAT | 1520 | 771 | 1820 | 2170
GTGGTCTCTCCCGGAAAAACCACTTCCACCGAGAAC | 932 | 861 | 1440 | 1270
CCCTGACTTTTACGGAAATAGCGGTCCAAAAGCGCC | 986 | 880 | 1080 | 1160
CAGAAAGAGGAAATGATGCGAGTCCACACCGCAGGC | 788 | 703 | 2610 | 1170
ACACCTCAGGCAGGATGTGGTAGGGGTTGCCCCAGA | 3730 | 1020 | 6810 | 2700
ACTCGGGAATGTCCGGTCGTGGTAAGCAGGGTGGCA | 516 | 803 | 529 | 1680
GAAGCCCAACAGGATGCCGAGTAACCACCCACTGAA | 1040 | 822 | 1120 | 924
TCCCACATCCTGTGCTCGTGCAGTGGTTAGGCTCAA | 562 | 793 | 608 | 2490
CACCTGCGGAAGTCACAGGGAAGCCACAGAGAGATG | 849 | 766 | 1160 | 1080

Sequence | ETS1 binding intensity [1] | RUNX1 binding intensity [2] | ETS1 binding intensity [3] | RUNX1 binding intensity [4]
CTGTCCGCTACATCCGGGACCTGCGGGACCGCCGAT | 1770 | 823 | 2430 | 2300
CGCCGGATGCATAAAAGACTGGCTGCGGTGGCTCAG | 604 | 724 | 1300 | 973
CGGCCTCTTCCGGTCACCTGGCCCGTCGCGGTCCCG | 1800 | 1040 | 1520 | 2290
AGATTTTGTCTTCCTGTTGTGGCAACATCTGTAGAA | 521 | 1210 | 406 | 1520
ACGACGTCCCGGAAGTGCTGCGGCAATGTTGCTCTT | 5570 | 759 | 6620 | 1470
GGGGCAGGAAGTGGAGGTTTGAAGTGGTTTAGAGTA | 1740 | 799 | 2310 | 1350
CCGCTGAGAACAGGATGTGGGTGTCAGGAGGTGAAG | 4850 | 765 | 7410 | 1530
CTGCTGGCGTTCCCGGATGTGCGGTGGCGGTGCTAC | 4900 | 753 | 9340 | 1570
TTTTTAAGGTCAGGATGTGGGCACATCTAAGGGGCA | 1330 | 816 | 1730 | 1370
AATATCCTGTATGTCATGCTTAAAAAGCCACAAAAC | 547 | 875 | 1070 | 2050
CCATCTTCATACAGGATGCTGTGGTATGTAAAACAA | 2110 | 787 | 3590 | 1240
CCGTACTTCCGCTTTACTCAGATTTTGGACCGCGGG | 1810 | 1490 | 1780 | 3640
GCGCACTTCCGGGCTGGTGAACGCGGTGACGTCACC | 1250 | 804 | 1210 | 1720
CTTACCTACAGTTCCGCTTGCTGTGGTTTCAGTTAC | 403 | 1040 | 843 | 2060
GGCATTCACTTCCGGTCTGGGGCCTGCGGCGGCGGC | 18600 | 793 | 19400 | 2260
GTTGCCCCACTTCCTGCCAGTGGTTTTTGGTTGGCC | 2660 | 944 | 4220 | 4040
CCAACACAGGAAATAATTTGAAACCACAATCAGAAA | 1270 | 1290 | 4460 | 3290
GGCTGCAGGAAGTGGGAAGGTGTGGCTTTGAGTCTC | 1830 | 755 | 2460 | 1820
TCCCCACATCCTTTAAAACGATGAGATAACCACATG | 398 | 1000 | 636 | 2960
CTTCAGCCGCCACTTCCCCGCCCCCGCAGCCCGACA | 936 | 1290 | 925 | 1290
GTGCTGAGCAGCTTCCCGTCTGCGGTGAAGACAGCC | 396 | 1150 | 1040 | 1930

Sequence | ETS1 binding intensity [1] | RUNX1 binding intensity [2] | ETS1 binding intensity [3] | RUNX1 binding intensity [4]
CAGTGACAGGAAGTGGTTCAGCGGTTGTTTAGGGCT | 7680 | 892 | 9430 | 3830
GCCCAGGCAGGAAGCCAGGCGCCCACAGGTTGGCAG | 990 | 643 | 1090 | 923
AAGGTGGAAAAAGGATGTGGTTCTAAGCTGGCTTCT | 887 | 735 | 1120 | 1020
CACCTGCAGTGAAGAGGATGTGGGCAAAGATTATGC | 1350 | 746 | 2180 | 1100
TACAATTCGCACCGGAACTTGCGGCCCGGCTTCATT | 3630 | 729 | 4640 | 963
TGTCGGGCGGATGTGTACCGGCGGTAATATAGTAAG | 2300 | 753 | 2270 | 1220
GCACTCATTTCCTGTCCCCTGTGGTTTAAAGGTTTT | 1990 | 1260 | 4620 | 4770
GGGGGCGGAAGTTTCGGTGCATTGTGGGTTCTCCTG | 1260 | 920 | 1980 | 1140
GAGCTAGCCACTTCCTCCCCCACAACTACACCCAGG | 814 | 976 | 914 | 3420
CTGCCCAGCCACTTCCTGCCCAACCACAGACTGACA | 2210 | 1420 | 4910 | 6000
TCTGTGACTACGCGGATGTTGTGGGCGGCTACATGC | 1000 | 749 | 1810 | 869
CTGCGCGGCCGGAAGTCGGCGGTTTCCCAGACGACG | 20800 | 759 | 30000 | 2820
TATTCAGGCTTCCGGGTGATGTTTGTGGCCACCCGG | 3800 | 671 | 5020 | 1510
CCAACAGTACCCTTCCTCCCTTAACCACAAGACTGA | 445 | 5500 | 2090 | 6290
TCAGGGGTGGGAGGAAGTGGTTAGGATCAGCCTGGG | 1910 | 776 | 3120 | 2680
AAACTCCCCCACTTCCGCCCACAGCCCTCTGGGCTT | 2010 | 984 | 2120 | 3490
CCTCTTGCTGCCTCTTCCTGTGGTCTTTTCTCTGTC | 737 | 1840 | 951 | 2720
TCATTCTCTGATAAAGGAAGTGGTTACAGCACAATT | 2910 | 822 | 10200 | 1270
CCTGGGCAAGGCCGGATGCCTGTGGCTTCCAGGCTG | 2880 | 685 | 3350 | 1060
AACCCGGAAGTGGACACGGAGCTCGGCTGCGGCTCC | 1750 | 705 | 2240 | 1530
CCGAGCTTAACGACATCCTGCGGCTCAGCGTGGAGG | 435 | 792 | 471 | 1190

Sequence | ETS1 binding intensity [1] | RUNX1 binding intensity [2] | ETS1 binding intensity [3] | RUNX1 binding intensity [4]
GGAGGGGCTGGCCGGAAGTGAACCGCAGAGCACGCT | 11600 | 1070 | 33500 | 2980
CGTTCTCTCATTTCCTGTGTGCACCCACATGAACCA | 3340 | 1740 | 3230 | 2920
AATATACGGTGAGGATGTGGGCAAAAAACAAAGAGG | 1060 | 809 | 1270 | 965
GCAACAGGAAGGACCAAGTCCCCTCCCGCAATTTTA | 627 | 888 | 955 | 1020
TCTTTGAGAAGCGGATGTGGTAAACTTGCCTCTGTT | 5970 | 801 | 36600 | 10000
TTGGTCAGCCTGCTTCCGGCTGTGGCTTCAGTTAGT | 1770 | 774 | 1920 | 1420
CTGCGAGCTCAGAACGGAAACCACAGCAACTACCGT | 2170 | 1070 | 4260 | 1550
ATCTTGGCCCATATCCTGTGGTGTTCTGCTAGAGGT | 768 | 791 | 843 | 1290
ATCAAACCCCAGGATATGTTGGTTTTGTAGGTTGTC | 562 | 874 | 524 | 629
ACAAAGAAACCTACATCCTAAGCCACAGAATACAGC | 545 | 930 | 523 | 881
CCAGAGCACATCCTACACGCACCACAACCTGAAAAC | 453 | 1250 | 396 | 1470
AGGCCCACCTGCTGCGGATGTGGTCTCTGTGTGTGC | 2340 | 774 | 6240 | 1340
CACCCGAACGGAAACACCTGCGGCTGAGGGGAGGGG | 959 | 989 | 1110 | 938
GGCGGGACTTCCGGCGTCTCCCCTCGGCGGTTGCTT | 2330 | 751 | 2700 | 1980
TTCATCTCTCACTTCCTGTGGTGACGGCTGACGGGG | 4120 | 1030 | 4690 | 1660
CCGGGCGCCACTTCCGGTCCCCGTGGTCACGTGACC | 14800 | 904 | 16100 | 3740
TTCACAACACAGGATGTGCGGTATTATACGGCAAAG | 5120 | 898 | 11200 | 2390
ATTTCCATTTCCGGACTCTTCTCCTGCCCGCAGGGC | 2270 | 1220 | 3560 | 3660
